The target in assay [1] is Lysosomal acid glucosylceramidase (Homo sapiens) (UniProt P04062). As to the kind of experiment: Glucocerebrosidase-p2 (AID 348; in the data active = potency below about 10 µM; note: potency is the fitted concentration of half-maximal effect). As to conditions: purified GBA, blue fluorogenic substrate, 40 min. An outline of the steps: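 Normal human glucocerebrosidase (0.2 nM) with blue fluorogenic substrate (80 uM final) in citrate/phosphate pH 5.9 with 10mM sodium taurocholate, 0.01% tween-20; 40 min RT, NaOH/glycine stop; fluorescence Ex 365/Em 440; AC50 from a titration from 0.6 nM upwards.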
Chain of Lysosomal acid glucosylceramidase (Homo sapiens) (P04062 whole entry, looked up): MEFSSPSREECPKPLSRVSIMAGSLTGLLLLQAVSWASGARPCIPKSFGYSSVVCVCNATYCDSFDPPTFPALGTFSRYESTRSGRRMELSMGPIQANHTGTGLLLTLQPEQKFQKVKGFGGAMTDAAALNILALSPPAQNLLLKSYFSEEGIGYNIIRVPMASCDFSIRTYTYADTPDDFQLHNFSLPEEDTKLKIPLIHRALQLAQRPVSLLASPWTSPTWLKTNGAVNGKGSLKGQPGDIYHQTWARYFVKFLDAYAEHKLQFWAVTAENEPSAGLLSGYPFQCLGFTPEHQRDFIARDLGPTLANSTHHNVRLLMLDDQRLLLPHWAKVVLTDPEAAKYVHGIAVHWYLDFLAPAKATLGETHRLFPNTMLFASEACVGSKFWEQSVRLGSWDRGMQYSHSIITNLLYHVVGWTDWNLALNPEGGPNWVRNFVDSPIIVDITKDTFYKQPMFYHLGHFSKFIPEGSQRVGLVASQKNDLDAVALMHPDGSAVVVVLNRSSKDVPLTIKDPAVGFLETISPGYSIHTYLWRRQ

Assay [2] can be described thus: AP1 Signaling Pathway (AID 357). Note: % is set by controls: 0 for no effect and ±100 for the full control effect. As to conditions: ME-180 AP-1-bla reporter, EGF-induced, beta-lactamase ratio, 5 h; at 7.69 µM (top of the series) unless noted. Summed up: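 Read-out was the 460nm/530nm emission ratio (excitation 405nm) after CCF4 loading for 2.5 hours at room temperature. Cells carried an AP-1-driven beta-lactamase reporter, were stimulated with EC50 EGF plus compound for 5 hours, and AC50 values came from titrations.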

The nature of assay [3]: NFAT Signaling Pathway (AID 444).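 Note: carbachol stimulus at about its EC50 of 1 µM final; % is set by controls: 0 for no effect and ±100 for the full control effect.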 As to conditions: Jurkat NFAT-bla M1, carbachol, beta-lactamase ratio, 5 h; at 7.69 µM (top of the series) unless noted. An outline of the steps:
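Jurkat cells carrying an NFAT-driven β-lactamase reporter and co-transfected muscarinic M1 receptor were treated with compound plus carbachol (1 uM final, an EC50 level) for 5 h at 37 °C. CCF4 loading followed for 1 h at RT; 460/530 nm ratio gave %activity.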

A short description of assay [4]: Stat Signaling Pathway (AID 446).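 Note: ME-180 cervical cancer cells given 40 pM IL-6 alongside compound; SIE-controlled beta-lactamase reporter measured as 460/530 nm FRET emission ratio; % is set by controls: 0 for no effect and ±100 for the full control effect.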 The conditions noted are these: ME-180 SIE beta-lactamase reporter, IL-6 stimulated, 5 h; at 7.69 µM (top of the series) unless noted. Summed up:
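Normalization used AC90 stimulation (300 pM IL-6) and AC90 inhibition (125 nM pan-JAK inhibitor at 40 pM IL-6). The underlying signal is SIE-driven beta-lactamase in ME-180 cells after 5 h IL-6 exposure with compound.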

Assay [5] concerns the target Mitogen-activated protein kinase 10 (Mus musculus) (UniProt Q61831). The assay is described as follows: JNK3 AlphaScreen Assay (AID 530).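 Note: kinase came from lysate of stimulated human HepG2 cells; % is set by controls: 0 for no effect and ±100 for the full control effect.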 As to conditions: JNK3 lysate, c-Jun phosphorylation; series mostly up to 57.1 µM. Summed up: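 Biotinylated GST-cJun(1-79) served as substrate for JNK3 in HepG2 lysates stimulated with IL-1beta and TNF-alpha. ATP was 10 uM final, pH 7.6. Ser73 phosphorylation was quantified by AlphaScreen (680 nm excitation).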
For orientation: Bead proximity is the source of the signal in Alpha formats.

Assay [6] concerns the target 3',5'-cyclic-AMP phosphodiesterase 4B (Homo sapiens) (UniProt Q07343). As to the kind of experiment: qHTS Assay for Inhibitors of PDE-IV (AID 607; active = well fitted activation curve with a large enough effect in the main read-out, with a control signal flat, not every such curve was filed as active; note: % of control where 0% means no effect). As to conditions: HEK293 ACTOne CNG channel cells, membrane potential fluorescence; series mostly up to 22.9 µM. An outline of the steps: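 HEK293 ACTOne cells with CNG channel (1000/well), endogenous PDE4; membrane potential dye, compounds up to 22.9 uM final. Fluorescence Ex 535/Em 590; RO 20-1724 (100 uM final) as reference.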

Assay [7] is described as follows: qHTS Assay for Lipid Storage Modulators (AID 1519; calls by dose curve). The conditions noted are these: Drosophila S3 cells, BODIPY lipid droplet/cell ratio, laser cytometry, cells loaded with oleic acid; for activity change, negative = inhibition: at 57.5 µM (top of the series). An outline of the steps:
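Cells seeded at 5,000 per well were treated with compounds over a concentration series and loaded with oleic acid (400 uM, as added). Lipid droplet fluorescence (488 nm excitation, 500-530 nm channel) was read by laser-scanning cytometry and normalized to 20 uM Triacsin C.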
(In general: In qHTS, concentration-response curves come from the screen itself.)

Assay [8] can be described thus: Primary qHTS for small molecule stabilizers of the endoplasmic reticulum resident proteome: Secreted ER Calcium Modulated Protein (SERCaMP) assay (AID 1508630; active = well fitted inhibition curve with a large enough effect; note: % is set by controls: 0 for no effect and ±100 for the full control effect). As to conditions: SH-SY5Y GLuc-SERCaMP (Gaussia luciferase released on ER calcium loss) secretion, thapsigargin, luminescence; series mostly up to 38.4 µM. Summed up: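 The SH-SY5Y reporter protocol was run at 3 concentrations up to 38.3 uM (primary) or 11 concentrations (follow-up): 16 h compound, 100 nM thapsigargin for 4 h, then extracellular luciferase luminescence.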

For assay [9], the target named is Glucocorticoid receptor (Homo sapiens) (UniProt P04150). The assay is described as follows: GR-EFC Redistribution (AID 451; calls by dose curve; note: potency is the fitted concentration of half-maximal effect). As to conditions: CHO-K1 GR-EFC translocation, beta-gal luminescence, 2 h. An outline of the steps:
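CHO-K1 cells stably expressing nuclear-localized β-gal enzyme acceptor and GR fused C-terminally to the enzyme donor fragment; ligand-driven nuclear translocation restores β-gal by complementation. Compounds titrated up to 46 uM final, 2 h at 37 °C; luminescence read.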

Assay [10] is described as follows: qHTS Assay for Identification of Small Molecule Agonists for Hypoxia Response Element Signaling Pathway (AID 914; active = well fitted activation curve with a large enough effect in the signal ratio, with a control signal flat, not every such curve was filed as active; the % refers to the signal ratio; note: % of control where 0% means no effect). The conditions noted are these: ME-180 (cervical carcinoma) HRE-bla reporter, beta-lactamase ratio, CoCl2, 17 h; activation: stronger effect = higher value. An outline of the steps:
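Positive modulation of EC50 CoCl2-induced hypoxia response element signaling is measured in ME-180 cells with a beta-lactamase reporter. Compounds are titrated, incubation runs 17 hours, and %Activity derives from the blue/green ratio.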

Where [11] appears, read: measured here: cell count channel max response.
Where [12] appears, read: measured here: lipid channel max response.

Structures are written as SMILES. Results filed as inconclusive are left out. Active and inactive are the calls of the source. Unless noted, calls come from the whole dose curve; as a rule, active = well fitted curve in either direction with a large enough effect (not every such curve was filed as active); inconclusive = small, poorly fitted or top-dose-only effect, or another doubt; inactive = flat fitted curve, though single readings scatter.

Chain of Glucocorticoid receptor (Homo sapiens) (P04150 whole entry, looked up, the tested form may be a part): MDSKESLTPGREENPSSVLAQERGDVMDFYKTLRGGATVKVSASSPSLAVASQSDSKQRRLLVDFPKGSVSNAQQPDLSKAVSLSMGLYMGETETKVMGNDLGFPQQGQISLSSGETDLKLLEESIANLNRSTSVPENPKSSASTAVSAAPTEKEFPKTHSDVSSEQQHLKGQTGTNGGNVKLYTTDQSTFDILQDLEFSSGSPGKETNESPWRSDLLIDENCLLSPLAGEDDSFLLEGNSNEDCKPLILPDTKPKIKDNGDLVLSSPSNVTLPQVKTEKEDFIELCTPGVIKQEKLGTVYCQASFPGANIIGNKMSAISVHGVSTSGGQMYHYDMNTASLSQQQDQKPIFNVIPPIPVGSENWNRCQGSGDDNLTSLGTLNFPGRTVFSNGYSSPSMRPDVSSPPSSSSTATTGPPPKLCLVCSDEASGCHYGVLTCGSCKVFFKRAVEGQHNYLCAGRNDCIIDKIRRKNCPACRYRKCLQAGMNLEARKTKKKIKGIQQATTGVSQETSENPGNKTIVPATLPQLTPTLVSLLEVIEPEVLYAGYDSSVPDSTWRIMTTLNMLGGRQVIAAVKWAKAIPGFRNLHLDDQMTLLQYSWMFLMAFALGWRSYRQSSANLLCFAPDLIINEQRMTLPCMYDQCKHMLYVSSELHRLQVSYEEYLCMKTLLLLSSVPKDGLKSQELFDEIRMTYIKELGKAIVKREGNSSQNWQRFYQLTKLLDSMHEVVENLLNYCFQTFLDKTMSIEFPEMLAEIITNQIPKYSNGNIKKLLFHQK
Chain of 3',5'-cyclic-AMP phosphodiesterase 4B (Homo sapiens) (Q07343 whole entry, looked up): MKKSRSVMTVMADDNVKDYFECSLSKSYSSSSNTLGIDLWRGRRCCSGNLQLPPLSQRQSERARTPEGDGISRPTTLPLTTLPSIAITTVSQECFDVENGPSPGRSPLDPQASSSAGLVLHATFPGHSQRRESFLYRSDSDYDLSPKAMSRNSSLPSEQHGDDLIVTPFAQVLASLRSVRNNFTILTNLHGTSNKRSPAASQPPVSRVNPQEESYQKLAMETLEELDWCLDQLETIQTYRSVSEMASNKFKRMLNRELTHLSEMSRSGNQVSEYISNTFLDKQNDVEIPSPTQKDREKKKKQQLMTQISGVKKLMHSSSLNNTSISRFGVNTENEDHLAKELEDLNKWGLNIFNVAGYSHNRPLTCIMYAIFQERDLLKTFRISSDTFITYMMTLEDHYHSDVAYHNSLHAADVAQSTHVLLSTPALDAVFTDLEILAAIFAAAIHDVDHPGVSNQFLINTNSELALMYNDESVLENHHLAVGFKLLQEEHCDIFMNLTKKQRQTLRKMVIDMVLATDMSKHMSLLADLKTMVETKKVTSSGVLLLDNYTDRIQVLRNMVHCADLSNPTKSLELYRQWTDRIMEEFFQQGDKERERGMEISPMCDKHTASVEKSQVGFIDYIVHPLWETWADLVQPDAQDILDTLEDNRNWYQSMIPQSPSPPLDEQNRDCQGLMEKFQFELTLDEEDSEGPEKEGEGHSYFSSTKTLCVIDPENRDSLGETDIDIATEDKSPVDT

For the compound `O=C(c1cnccn1)N1CCC[C@@]2(CCN(Cc3ccccc3)C2)C1`, the Potency in assay [1] is > 11.4 µM (inactive). Besides, the activity change, negative = inhibition in assay [2] is 5.08% (inactive); in [3] it was 6.26% (inactive); in assay [7], 1.97% (inactive). Also, in assay [4], the activity, negative = inhibition is 1.17% (inactive). The Potency result in assay [5] and in assay [6] was “inactive” in each case. The results for the max response in assay [7] (setting [11]) and in assay [7] (setting [12]) were 8.78% and 13.2%, respectively. In addition, the outcome in assay [8] was inactive.
For the compound `COCC(=O)N1CCC2(CCN(Cc3nccs3)CC2)CC1`, the Potency in assay [1] is > 11.4 µM (inactive); in [9] it was > 46 µM (inactive). The activity change, negative = inhibition in assay [2] was 0.0953% (inactive); in assay [3] it was -2.93% (inactive); in [7] it was 2.2% (inactive). Moreover, the activity, negative = inhibition in assay [4] was 10% (inactive). Moreover, the Potency result in [5] and in assay [6] was “inactive” throughout. For the same compound, the activation in assay [10] was 14.8% (inactive). The max response in assay [7] (setting [11]) came to 9.94%; in assay [7] (setting [12]) it was 16.3%. Further, the result in assay [8] was inactive.
With `CC(C)CN1CC2(CCN(C(=O)c3ccco3)CC2)C1`, the Potency in [1] was > 11.4 µM (inactive); in assay [9] it was > 46 µM (inactive). The activity change, negative = inhibition was 6.73% (inactive) in [2] and -2.08% (inactive) in [7]. For the same compound, the activity, negative = inhibition in [4] was -3.41% (inactive). The Potency result in assay [5] and in assay [6] was “inactive” each time. In addition, the max response in assay [7] (setting [11]) was determined as 8.53%; in [7] (setting [12]) it was 7.7%. Further, the outcome in [8] was inactive.
As to `COc1ccccc1CN1CCC2(CC1)CCN(C(=O)c1ccncc1)CC2`, the Potency in assay [1] is > 11.4 µM (inactive); in assay [9], > 46 µM (inactive). Besides, the figures for the activity change, negative = inhibition in assay [2] and in [7] were -13% (inactive) and -0.0628% (inactive), respectively. Moreover, the activity, negative = inhibition in assay [4] was 5.76% (inactive). Moreover, the Potency entry in [5] and in assay [6] was “inactive” in each case. Further, the max response in [7] (setting [11]) is -18.4%; in assay [7] (setting [12]), -17.2%. Further, the result in assay [8] was inactive.
As to `O=C(c1ccncc1)N1CCC2(CCCN(c3ccncc3)C2)CC1`, the Potency in [1] was > 11.4 µM (inactive); in assay [9] it was > 46 µM (inactive). For the same compound, the activity change, negative = inhibition is -3.65% (inactive) in assay [2] and 0.736% (inactive) in [7]. The activity, negative = inhibition in assay [4] is -4.53% (inactive). Besides, the Potency entry in assay [5] and in assay [6] was “inactive” each time. Moreover, the results for the max response in [7] (setting [11]) and in assay [7] (setting [12]) were -10.7% and -8.67%, respectively. In assay [8], the result was inactive.
As to `COc1ccc(C(=O)N2CCC3(CCN(Cc4ccccc4)CC3)CC2)cc1`, the values for the Potency in assay [1] and in assay [9] were > 11.4 µM (inactive) and > 46 µM (inactive), respectively. In addition, the figures for the activity change, negative = inhibition in assay [2] and in assay [7] were -0.685% (inactive) and 0.635% (inactive), respectively. Further, the activity, negative = inhibition in assay [4] is 0.0273% (inactive). Besides, the Potency entry in [5] and in [6] was “inactive” in each case. Besides, the max response in assay [7] (setting [11]) was -0.0682%; in assay [7] (setting [12]) it was 7.94%. Also, the outcome in assay [8] was inactive.
Consider `COc1ccc(NC(=O)N2CCCC3(CCN(C(C)=O)CC3)C2)cc1`, for which the Potency is > 11.4 µM (inactive) in assay [1] and > 46 µM (inactive) in assay [9]. Also, the values for the activity change, negative = inhibition in assay [2], in [3] and in [7] were -2.44% (inactive), 11.5% (inactive) and 5.88% (inactive), respectively. For the same compound, in assay [4], the activity, negative = inhibition is -0.377% (inactive). Further, the Potency entry in [5] and in assay [6] was “inactive” in each case. In [10], the activation was -9.1% (inactive). The max response stood at 10.9% in assay [7] (setting [11]) and 18.6% in assay [7] (setting [12]). Moreover, the outcome in [8] was inactive.

(Values after PubChem BioAssay (NCATS).)
